Some test systems named below: DU-145 prostate; K-562 leukemia; MALME-3M melanoma; MDA-MB-231 breast; RXF 393 renal; SF-268 CNS; SF-295 CNS; SF-539 CNS; UACC-257 melanoma; M14 melanoma.
What all share (test): NCI-60 one-dose screen, 48 h (100 = growth as untreated, 0 = no growth, -100 = all killed)
What all share (conditions): 10 µM unless noted

The panel holds about 83,000 compounds, 20% with a hit somewhere; the sample as a whole holds those more often.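 Values shown are percent growth following 48 h exposure of cells in 96-well plates to a single concentration of compound; below 10 was considered active.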 Unmarked numbers belong to inactive results. Active and inactive are the calls of the source.

Take `CCN1C(=O)/C(=C/C(=O)OC)S/C1=N\NC(=O)c1cc2ccc1/C=C\c1ccc(cc1)/C=C\2`: the growth with DU-145 prostate is 108%; in the test on K-562 leukemia, 54.2%; in the test with MALME-3M melanoma it was 91.9%; with MDA-MB-231 breast it was 96.1%; with RXF 393 renal, 101%; with SF-268 CNS it was 97.8%. Moreover, the growth in the test with SF-295 CNS is 96.9%; with SF-539 CNS it was 90.2%; in the test on UACC-257 melanoma it was 92.7%; in the test on M14 melanoma, 87.1%.
In the case of `N#Cc1cccc(-c2ccc3c(c2)NC(=O)/C3=C\c2ccc[nH]2)c1`, the growth with DU-145 prostate was 92.8%; with K-562 leukemia, 18.8%; in the test with MALME-3M melanoma, 51.6%; in the test on MDA-MB-231 breast it was 33.5%; in the test with RXF 393 renal, 73.3%; in the test with SF-268 CNS, 95.6%. Also, the growth with SF-295 CNS is 78.7%; in the test on SF-539 CNS, 71.8%; in the test with UACC-257 melanoma, 67.6%; in the test on M14 melanoma, 56.4%.
Consider `COc1cccc2c1c1nc3cc(C)c(C)cc3nc1n2CCN(C)C`, for which the growth with DU-145 prostate was 19.7%; with K-562 leukemia, 6.22% (active); in the test on MALME-3M melanoma, -12.1% (active); in the test with MDA-MB-231 breast it was 23.5%; with RXF 393 renal it was 30%; in the test on SF-268 CNS it was 37.9%. For the same compound, the growth was 20.1% in the test on SF-295 CNS, 23.2% with SF-539 CNS, 8.52% (active) in the test with UACC-257 melanoma and 22.2% in the test on M14 melanoma.
With `COc1ccc(C(=O)c2cc(OC)c(OC)c(OC)c2)cc1O`, the growth in the test with DU-145 prostate is 9.94% (active); in the test on K-562 leukemia, 8.98% (active); in the test with MALME-3M melanoma, 35.2%; with MDA-MB-231 breast, 24.8%; in the test on RXF 393 renal, 0.69% (active); with SF-268 CNS it was 29.3%. Further, the growth is -8.79% (active) in the test with SF-295 CNS, -22.1% (active) in the test on SF-539 CNS, 69.3% with UACC-257 melanoma and -3.92% (active) with M14 melanoma.
For `Nc1nc(Nc2ccccc2SSc2ccccc2Nc2nc(N)nc(-c3ccc(C(F)(F)F)cc3)n2)nc(-c2ccc(C(F)(F)F)cc2)n1`, the growth in the test on DU-145 prostate was 73.4%; with K-562 leukemia it was 55%; in the test with MALME-3M melanoma, 93%; with MDA-MB-231 breast it was 67.4%; in the test on RXF 393 renal, 78.6%; in the test with SF-268 CNS it was 50.4%. The growth was 65.5% in the test with SF-295 CNS, 88.2% in the test with SF-539 CNS, 106% in the test with UACC-257 melanoma and 72.5% in the test with M14 melanoma.
Consider `O=S(=O)(NCCNc1nccc(-c2c(-c3cccc(O)c3)nc3occn23)n1)c1ccc(C(F)(F)F)cc1`, for which the growth in the test on DU-145 prostate was 108%; in the test with K-562 leukemia it was 97.2%; with MALME-3M melanoma, 7.76% (active); in the test on MDA-MB-231 breast it was 90.7%; with RXF 393 renal, 101%; with SF-268 CNS, 97.3%. Also, the growth with SF-295 CNS was 107%; with SF-539 CNS, 114%; in the test on UACC-257 melanoma, 61.1%; with M14 melanoma, 38.9%.
`Cc1cc2nc3c4ccc(Br)cc4n(CCN(C)C)c3nc2cc1C`: the growth in the test with DU-145 prostate was 3.18% (active); in the test on K-562 leukemia it was 4.08% (active); in the test on MALME-3M melanoma, 0.769% (active); in the test on MDA-MB-231 breast, 15.2%; in the test with RXF 393 renal, 16.4%; with SF-268 CNS, 31%. Moreover, the growth was 14.8% in the test on SF-295 CNS, 17.2% in the test on SF-539 CNS, 18% with UACC-257 melanoma and 14.8% in the test with M14 melanoma.
As for `Cn1nc(CC#N)c2c(=N)n(N)cnc21`, the growth in the test with DU-145 prostate was 106%; in the test with K-562 leukemia, 103%; in the test with MALME-3M melanoma it was 118%; in the test on MDA-MB-231 breast it was 96.7%; in the test with RXF 393 renal, 112%; with SF-268 CNS, 101%. In addition, the growth is 95% in the test on SF-295 CNS, 108% in the test on SF-539 CNS, 111% with UACC-257 melanoma and 110% with M14 melanoma.
In the case of `O=C(N/N=C/c1ccc(Oc2ccccc2)cc1)c1cnn2c1NC(c1ccccc1)C2` (stereo not given), the growth in the test on DU-145 prostate was 49.2%; with K-562 leukemia, 46.4%; in the test on MALME-3M melanoma it was 20.5%; in the test with MDA-MB-231 breast, 72.8%; in the test on RXF 393 renal it was 71.5%; in the test on SF-268 CNS it was 64.5%. Moreover, the growth was 18.6% with SF-295 CNS, 37.5% in the test with SF-539 CNS, 59.8% in the test on UACC-257 melanoma and 46.2% in the test on M14 melanoma.
Regarding `O=S(=O)(NCCNc1nccc(-c2c(-c3cccc(F)c3)nc3sccn23)n1)c1ccccc1`, the growth is 40% with DU-145 prostate; 23.9% in the test on K-562 leukemia; 68.5% with MALME-3M melanoma; 66% in the test on MDA-MB-231 breast; 64.1% with RXF 393 renal; 43.5% in the test with SF-268 CNS. For the same compound, the growth was 47.4% in the test on SF-295 CNS, 65.5% in the test with SF-539 CNS, 65.3% with UACC-257 melanoma and 41.4% in the test on M14 melanoma.
With `O=C(Cn1c[n+](CC(=O)c2ccc([N+](=O)[O-])cc2)c2ccccc21)Nc1cccc2cccnc12`, the growth with DU-145 prostate is 85.1%; in the test with K-562 leukemia, 38.2%; in the test on MALME-3M melanoma, 81.4%; in the test on MDA-MB-231 breast it was 50.5%; in the test with RXF 393 renal it was 97.6%; in the test with SF-268 CNS, 65.1%. Besides, the growth was 101% in the test on SF-295 CNS, 87.8% in the test on SF-539 CNS, 48.6% in the test with UACC-257 melanoma and 78.4% in the test with M14 melanoma.
With `Cc1ccc(-n2cc(-c3ccccc3)c3c2N=NN2CCN=C32)cc1`, the growth with DU-145 prostate was 113%; in the test with K-562 leukemia, 87%; with MALME-3M melanoma, 104%; in the test with MDA-MB-231 breast, 85.9%; with RXF 393 renal it was 109%; in the test with SF-268 CNS it was 96.8%. For the same compound, the growth in the test with SF-295 CNS is 96.5%; in the test with SF-539 CNS, 101%; in the test on UACC-257 melanoma, 113%; with M14 melanoma it was 104%.
`Brc1ccc2[nH]cc(-c3cncn3CCc3ccccc3)c2c1`: the growth in the test with DU-145 prostate was 68.1%; in the test with K-562 leukemia it was 27.3%; in the test on MALME-3M melanoma, 65%; in the test with MDA-MB-231 breast it was 65.4%; in the test on RXF 393 renal, 38.1%; with SF-268 CNS it was 50.3%. In addition, the growth is 37.7% with SF-295 CNS, 65.2% in the test on SF-539 CNS, 48.3% in the test with UACC-257 melanoma and 53.3% with M14 melanoma.

The record behind these values is PubChem BioAssay (NCI).
